From PubChem BioAssay (Tox21)
Results filed as inconclusive are left out. The source made the active and inactive calls. Calls come from the whole dose curve; as a rule, active = well fitted curve in the direction sought with a large enough effect in the repeat runs; inconclusive = weak or mixed curves; inactive = no such curve, though single readings can be large; an effect the other way counts as inactive or inconclusive.

Experiments:
[1] = A CellTox Green Cytotoxicity Assay to monitor cytotoxicity in HEK293 cells - 40 hour (AID 1224871); note: nearly all actives have a fitted effect of over 45% in size
Summary of the method: (§1)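 HEK293 cells, 600/well, were preincubated 5 hours and then exposed to compounds at 37 C for up to 40 hours. A cell-impermeant cyanine dye staining dead-cell DNA was read by fluorescence at 0, 8, 16, 24, 32 and 40 h time points.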

[2] = qHTS RealTime-Glo MT Cell Viability Assay in HEK293 cells - 16 hour (AID 1224872); note: top concentration of the series differs between compounds; nearly all actives have a fitted effect of over 50% in size
Summary of the method: (§2)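 Nonlytic real-time viability readout: viable cells convert prosubstrate to NanoLuc substrate, giving luminescence proportional to live cell number. HEK293, 600 cells/well, compound added after 5 h, continuous culture at 37 C.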

[3] = qHTS RealTime-Glo MT Cell Viability Assay in HepG2 cells - 8 hour (AID 1224873); note: nearly all actives have a fitted effect of over 55% in size
Summary of the method: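 HepG2 cells mixed with RealTime-Glo MT reagents (NanoLuc plus cell-permeant prosubstrate) were seeded at 600 cells/well, incubated 5 h at 37 C/5% CO2, then pinned with compounds in DMSO; nonlytic luminescence tracked viability during 40 h treatment.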

[4] = qHTS RealTime-Glo MT Cell Viability Assay in HEK293 cells - 40 hour (AID 1224874); details: RealTime-Glo luminescence; max response: stronger effect = lower value; note: nearly all actives have a fitted effect of over 50% in size
Summary of the method: (§3)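 600 cells/well were plated with the nonlytic NanoLuc/prosubstrate reagent, pre-incubated 5 h, then given 23 nL of compound in DMSO. Incubation at 37 C for 40 h, with luminescence from viable-cell-reduced substrate read repeatedly from 0 h.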

[5] = A CellTox Green Cytotoxicity Assay to monitor cytotoxicity in HEK293 cells - 24 hour (AID 1224875); note: series mostly up to about 77 µM; nearly all actives have a fitted effect of over 45% in size
Summary of the method: as §1

[6] = A CellTox Green Cytotoxicity Assay to monitor cytotoxicity in HepG2 cells - 16 hour (AID 1224876); note: nearly all actives have a fitted effect of over 45% in size
Summary of the method: (§4)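 HepG2 cells, 600/well, preincubated 5 h with CellTox Green dye, then exposed to Tox21 compounds in DMSO at 37 C for up to 40 h. Dead-cell DNA fluorescence read at the indicated time point.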

[7] = qHTS RealTime-Glo MT Cell Viability Assay in HepG2 cells - 32 hour (AID 1224877); note: nearly all actives have a fitted effect of over 55% in size
Summary of the method: (§5)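 Luminescence read-out: viable HepG2 cells reduce a prosubstrate to a NanoLuc substrate, giving a signal proportional to live cell number. Reads taken at 0, 8, 16, 24, 32 and 40 h of compound exposure at 37 C.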

[8] = A CellTox Green Cytotoxicity Assay to monitor cytotoxicity in HepG2 cells - 24 hour (AID 1224878); note: nearly all actives have a fitted effect of over 45% in size
Summary of the method: as §4

[9] = A CellTox Green Cytotoxicity Assay to monitor cytotoxicity in HepG2 cells - 40 hour (AID 1224879); note: nearly all actives have a fitted effect of over 40% in size
Summary of the method: as §4

[10] = qHTS RealTime-Glo MT Cell Viability Assay in HEK293 cells - 0 hour (AID 1224880)
Summary of the method: as §3

[11] = A CellTox Green Cytotoxicity Assay to monitor cytotoxicity in HEK293 cells - 32 hour (AID 1224881); note: nearly all actives have a fitted effect of over 40% in size
Summary of the method: as §1

[12] = A CellTox Green Cytotoxicity Assay to monitor cytotoxicity in HepG2 cells - 0 hour (AID 1224882); note: nearly all actives have a fitted effect of over 35% in size
Summary of the method: as §4

[13] = A CellTox Green Cytotoxicity Assay to monitor cytotoxicity in HepG2 cells - 32 hour (AID 1224883); note: nearly all actives have a fitted effect of over 50% in size
Summary of the method: as §4

[14] = A CellTox Green Cytotoxicity Assay to monitor cytotoxicity in HEK293 cells - 8 hour (AID 1224884); note: nearly all actives have a fitted effect of over 35% in size
Summary of the method: as §1

[15] = qHTS RealTime-Glo MT Cell Viability Assay in HepG2 cells - 16 hour (AID 1224885); note: nearly all actives have a fitted effect of over 50% in size
Summary of the method: as §5

[16] = qHTS RealTime-Glo MT Cell Viability Assay in HEK293 cells - 24 hour (AID 1224886)
Summary of the method: as §2

[17] = qHTS RealTime-Glo MT Cell Viability Assay in HEK293 cells - 8 hour (AID 1224887)
Summary of the method: as §3

[18] = A CellTox Green Cytotoxicity Assay to monitor cytotoxicity in HEK293 cells - 16 hour (AID 1224888); note: nearly all actives have a fitted effect of over 35% in size
Summary of the method: as §1

[19] = qHTS RealTime-Glo MT Cell Viability Assay in HepG2 cells - 0 hour (AID 1224889); note: nearly all actives have a fitted effect of over 50% in size
Summary of the method: as §5

[20] = A CellTox Green Cytotoxicity Assay to monitor cytotoxicity in HepG2 cells - 8 hour (AID 1224890); note: nearly all actives have a fitted effect of over 45% in size
Summary of the method: as §4
% is set by controls: 0 for no effect and ±100 for the full control effect.

NC(CCC(=O)O)C(=O)O (stereo not given)
inactive: Potency [1] | Potency [2] | outcome [3] | max response [4] 16.4% | outcome [5] | outcome [6] | Potency [7] | outcome [8] | Potency [9] | Potency [10] | outcome [11] | Potency [12] | Potency [13] | outcome [14] | outcome [15] | Potency [16] | Potency [17] | outcome [18] | Potency [19] | outcome [20]

CCCC[N+](C)(CCCC)CCCC
inactive: Potency [1] | Potency [2] | outcome [3] | max response [4] -1.08% | outcome [5] | outcome [6] | Potency [7] | outcome [8] | Potency [9] | Potency [10] | outcome [11] | Potency [12] | Potency [13] | outcome [14] | outcome [15] | Potency [16] | Potency [17] | outcome [18] | Potency [19] | outcome [20]

C=C(C)C(=O)OCC(O)CO (stereo not given)
inactive: Potency [1] | Potency [2] | outcome [3] | max response [4] 2.31% | outcome [5] | outcome [6] | Potency [7] | outcome [8] | Potency [9] | Potency [10] | outcome [11] | Potency [12] | Potency [13] | outcome [14] | outcome [15] | Potency [16] | Potency [17] | outcome [18] | Potency [19] | outcome [20]

COc1cc(C)nc(-n2nc(C)cc2OC)n1
inactive: Potency [1] | Potency [2] | outcome [3] | max response [4] -0.0998% | outcome [5] | outcome [6] | Potency [7] | outcome [8] | Potency [9] | Potency [10] | outcome [11] | Potency [12] | Potency [13] | outcome [14] | outcome [15] | Potency [16] | Potency [17] | outcome [18] | Potency [19] | outcome [20]

CC(CO)(CO)[N+](=O)[O-]
inactive: Potency [1] | Potency [2] | outcome [3] | max response [4] 3.85% | outcome [5] | outcome [6] | Potency [7] | outcome [8] | Potency [9] | Potency [10] | outcome [11] | Potency [12] | Potency [13] | outcome [14] | outcome [15] | Potency [16] | Potency [17] | outcome [18] | Potency [19] | outcome [20]

CCOc1ccccc1OCC
inactive: Potency [1] | Potency [2] | outcome [3] | max response [4] 5.1% | outcome [5] | outcome [6] | Potency [7] | outcome [8] | Potency [9] | Potency [10] | outcome [11] | Potency [12] | Potency [13] | outcome [14] | outcome [15] | Potency [16] | Potency [17] | outcome [18] | Potency [19] | outcome [20]

CC(C)(C)C(=O)Oc1ccc(S(=O)(=O)Nc2ccccc2C(=O)NCC(=O)O)cc1
inactive: Potency [1] | Potency [2] | outcome [3] | max response [4] 7.92% | outcome [5] | outcome [6] | Potency [7] | outcome [8] | Potency [9] | Potency [10] | outcome [11] | Potency [12] | Potency [13] | outcome [14] | outcome [15] | Potency [16] | Potency [17] | outcome [18] | Potency [19] | outcome [20]

Cc1ncc([C@@H](CCCCCCc2ccc3c(n2)NCCC3)CC(=O)O)cn1
inactive: Potency [1] | Potency [2] | outcome [3] | max response [4] 4.72% | outcome [5] | outcome [6] | Potency [7] | outcome [8] | Potency [9] | Potency [10] | outcome [11] | Potency [12] | Potency [13] | outcome [14] | outcome [15] | Potency [16] | Potency [17] | outcome [18] | Potency [19] | outcome [20]

Nc1ccccn1
inactive: Potency [1] | Potency [2] | outcome [3] | max response [4] -3.82% | outcome [5] | outcome [6] | Potency [7] | outcome [8] | Potency [9] | Potency [10] | outcome [11] | Potency [12] | Potency [13] | outcome [14] | outcome [15] | Potency [16] | Potency [17] | outcome [18] | Potency [19] | outcome [20]

CCN[C@H]1C[C@H](C)S(=O)(=O)c2sc(S(N)(=O)=O)cc21
inactive: Potency [1] | Potency [2] | outcome [3] | max response [4] -0.522% | outcome [5] | outcome [6] | Potency [7] | outcome [8] | Potency [9] | Potency [10] | outcome [11] | Potency [12] | Potency [13] | outcome [14] | outcome [15] | Potency [16] | Potency [17] | outcome [18] | Potency [19] | outcome [20]

Clc1cc(Cl)c(Cl)nc1Cl
inactive: Potency [1] | Potency [2] | outcome [3] | max response [4] -11.7% | outcome [5] | outcome [6] | Potency [7] | outcome [8] | Potency [9] | Potency [10] | outcome [11] | Potency [12] | Potency [13] | outcome [14] | outcome [15] | Potency [16] | Potency [17] | outcome [18] | Potency [19] | outcome [20]

CCCCOC(=O)CCC(C)=O
inactive: Potency [1] | Potency [2] | outcome [3] | max response [4] -4.42% | outcome [5] | outcome [6] | Potency [7] | outcome [8] | Potency [9] | Potency [10] | outcome [11] | Potency [12] | Potency [13] | outcome [14] | outcome [15] | Potency [16] | Potency [17] | outcome [18] | Potency [19] | outcome [20]

CCCCCCCCCCOc1cc2c(=O)c(C(=O)OCC)c[nH]c2cc1OCC
inactive: cytotoxicity increase [1] 0.78% [at 6.97 µM] | activity change, negative = cytotoxicity [2] -0.329% [at 6.97 µM] | viability change, negative = cytotoxic [3] 8.14% [at 6.97 µM] | max response [4] 4.14% | activity change [5] 2.15% [at 6.97 µM] | cytotoxicity increase [6] 1.94% [at 6.97 µM] | activity change, negative = cytotoxic [7] 0.806% [at 6.97 µM] | cytotoxicity [8] 2.18% [at 6.97 µM] | cytotoxicity increase [9] -5.64% [at 6.97 µM] | activity change, negative = cytotoxicity [10] -0.96% [at 6.97 µM] | cytotoxicity increase [11] 0.664% [at 6.97 µM] | cytotoxicity [12] 9.56% [at 6.97 µM] | cytotoxicity increase [13] -9.18% [at 6.97 µM] | cytotoxicity increase [14] 2.19% [at 6.97 µM] | activity change, negative = cytotoxic [15] 4.28% [at 6.97 µM] | activity change, negative = cytotoxicity [16] 3.7% [at 6.97 µM] | activity change, negative = cytotoxicity [17] 3.87% [at 6.97 µM] | activity change [18] 0.406% [at 6.97 µM] | activity change, negative = cytotoxicity [19] 9.73% [at 6.97 µM] | cytotoxicity increase [20] -1.8% [at 6.97 µM]
